Results from the supplement of paper PMC9337992.
± gives the standard deviation of the averaged measurements.

Experiments:
Test in all cases: cell proliferation (confluence) relative to DMSO control; higher = less growth inhibition
Details in all cases: 5 uM; 6 d
BT549 = test system: BT549
Method in brief: (§1)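 Triple-negative breast cancer cell lines were seeded into 384-well plates at 500 cells per well. Once they had attached, each epigenetic chemical probe in DMSO was added at a final 5 μM for 6 d, with four replicate wells per compound on every plate. Images were taken on an IncuCyte ZOOM with a ×10 objective in phase-contrast and processed in Incucyte 2016 software. Confluence was expressed relative to wells given DMSO alone.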

CAL120 = test system: CAL120
Method in brief: as §1

HCC1143 = test system: HCC1143
Method in brief: as §1

HCC1395 = test system: HCC1395
Method in brief: as §1

HCC153 = test system: HCC153
Method in brief: as §1

HCC1806 = test system: HCC1806
Method in brief: as §1

HCC38 = test system: HCC38
Method in brief: as §1

HCC70 = test system: HCC70
Method in brief: as §1

Hs578-T = test system: Hs578-T
Method in brief: as §1

MB157 = test system: MB157
Method in brief: as §1

SUM149-PT = test system: SUM149-PT
Method in brief: as §1

SUM159-PT = test system: SUM159-PT
Method in brief: as §1

Row | SMILES | cell proliferation (BT549) [%] | cell proliferation (CAL120) [%] | cell proliferation (HCC1143) [%] | cell proliferation (HCC1395) [%] | cell proliferation (HCC153) [%] | cell proliferation (HCC1806) [%] | cell proliferation (HCC38) [%] | cell proliferation (HCC70) [%] | cell proliferation (Hs578-T) [%] | cell proliferation (MB157) [%] | cell proliferation (SUM149-PT) [%] | cell proliferation (SUM159-PT) [%]
1 | O=C(NCC(=O)N1CCCC1)Nc1ccc2cnccc2c1 | 97.4 ± 1.4 | 98.79 ± 0.98 | 97.5 ± 2 | 99.815 ± 0.096 | 63 ± 9.2 | 82.8 ± 2.7 | 99.873 ± 0.048 | 94.9 ± 5.1 | 96.4 ± 1.6 | 94.3 ± 5.8 | 76.9 ± 9.1 | 99.995 ± 0.0035
2 | COc1cc2c(cc1OCCCN1CCCC1)N=C(N)C21CCC1 | 99.32 ± 0.28 | 83.1 ± 6.3 | 95.6 ± 3.2 | 99.981 ± 0.027 | 80.7 ± 2.8 | 99.41 ± 0.36 | 98.89 ± 0.42 | 96.5 ± 3.6 | 92.3 ± 4.1 | 72.5 ± 12 | 78.6 ± 16 | 99.951 ± 0.031
3 | CN(C)[C@H]1CN(C2CCc3cccc(F)c32)C[C@@H]1c1ccc(N2CCN(S(C)(=O)=O)CC2)cc1 (some centres not stated) | 99.839 ± 0.071 | 91.9 ± 3.3 | 99.22 ± 0.33 | 99.91 ± 0.14 | 83.7 ± 2.5 | 99.14 ± 0.58 | 99.71 ± 0.21 | 82.3 ± 13 | 97.33 ± 0.62 | 91.6 ± 4.3 | 87.8 ± 10 | 99.996 ± 0.0017
4 | Clc1cc2c(NC3CCCC3)nnc(-c3ccncc3)c2cc1Cl | 99.863 ± 0.055 | 83.4 ± 7.1 | 99.1 ± 1.1 | 99.965 ± 0.029 | 87.7 ± 5.4 | 98.95 ± 0.87 | 99.63 ± 0.21 | 99.12 ± 0.58 | 97.48 ± 0.54 | 98.8 ± 1.5 | 64.6 ± 19 | 99.992 ± 0.0029
5 | COc1ccccc1S(=O)(=O)Nc1ccc2c(c1)CN(C)C(=O)N2 | 95.7 ± 1.4 | 50.1 ± 11 | 97.21 ± 0.84 | 98.12 ± 0.25 | 59.7 ± 1.8 | 38.5 ± 27 | 35.2 ± 7.6 | 81.7 ± 7.9 | 47.7 ± 1.6 | 50.9 ± 5.5 | 20.8 ± 3.4 | 97.92 ± 0.3
6 | COc1ccccc1C(=O)Nc1cc2c(cc1N1CCCC1)n(C)c(=O)n2C | 97.6 ± 1.7 | 99.2 ± 0.47 | 98.3 ± 1.9 | 99.979 ± 0.014 | 62.3 ± 11 | 77.1 ± 7.8 | 99.66 ± 0.35 | 96.7 ± 3.5 | 98.42 ± 0.77 | 89.6 ± 12 | 63 ± 8.4 | 99.986 ± 0.0076
7 | CCCc1cc(C)[nH]c(=O)c1CNC(=O)c1cc(-c2ccnc(N3CCN(C)CC3)c2)cc2c1cnn2C(C)C | 99.876 ± 0.081 | 94.6 ± 4 | 99.63 ± 0.27 | 99.992 ± 0.007 | 88.3 ± 2.3 | 99.64 ± 0.32 | 99.73 ± 0.33 | 97.6 ± 2.6 | 97.34 ± 0.48 | 95.1 ± 5.6 | 61.1 ± 10 | 99.976 ± 0.033
8 | COc1ccc(CCc2nc3cc(-c4c(C)noc4C)ccc3n2C[C@H](C)N2CCOCC2)cc1Cl | 98.71 ± 0.76 | 99.636 ± 0.017 | 98.527 ± 0.086 | 99.941 ± 0.031 | 48.7 ± 1.4 | 82.67 ± 0.12 | 99.927 ± 0.017 | 99.75 ± 0.26 | 96.9 ± 1 | 90.6 ± 2.1 | 34.4 ± 3.4 | 99.994 ± 0.0041
9 | CCCOc1ccn2c(C(C)=O)cc(-c3ccccc3S(C)(=O)=O)c2c1 | 99.1 ± 0.35 | 99.03 ± 0.55 | 98.2 ± 1 | 99.968 ± 0.022 | 53 ± 5.5 | 81.9 ± 6.8 | 99.1 ± 0.59 | 92.2 ± 7.6 | 97.6 ± 0.9 | 76.8 ± 20 | 88.7 ± 8.8 | 99.983 ± 0.013
10 | Cc1nnc2c3ccccc3c(N[C@@H](C)[C@H](c3ccccc3)N(C)C)nn12 [L-moses] | 98.1 ± 1.5 | 99.22 ± 0.67 | 97.14 ± 0.68 | 99.898 ± 0.059 | 60.8 ± 6 | 81.2 ± 6.2 | 99.61 ± 0.29 | 96.2 ± 2.5 | 87 ± 19 | 98.5 ± 1.9 | 75.8 ± 11 | 99.952 ± 0.041
11 | CCC(=O)N1CCOc2c(cc(-c3ccc(OC)c(OC)c3)cc2OC[C@H]2CCCN(C)C2)C1 | 98 ± 1.1 | 98.2 ± 1.5 | 99.31 ± 0.35 | 99.981 ± 0.0043 | 65.2 ± 5.7 | 79 ± 6.8 | 99.89 ± 0.02 | 92.5 ± 7.2 | 97.28 ± 0.62 | 94.2 ± 4.5 | 29.9 ± 7.1 | 99.985 ± 0.014
12 | CC(C)Oc1ccc(-c2c[nH]cc2CN(C)CCO)cc1 | 97.58 ± 0.92 | 97.5 ± 1.6 | 96.98 ± 0.82 | 99.978 ± 0.011 | 61.5 ± 8.3 | 81.7 ± 3.2 | 99.55 ± 0.37 | 97.3 ± 1.8 | 97.16 ± 0.64 | 94.2 ± 3.9 | 74 ± 11 | 99.986 ± 0.014
13 | COc1cc(-c2cn(C)c(=O)c3cnccc23)c(OC)cc1CN(C)C | 99.729 ± 0.064 | 96.7 ± 2 | 96.9 ± 3.3 | 99.978 ± 0.01 | 55.9 ± 8.2 | 65.4 ± 6 | 99.64 ± 0.17 | 96.2 ± 2.6 | 98.52 ± 0.23 | 88.3 ± 10 | 74.4 ± 19 | 99.991 ± 0.0063
14 | O=C([C@@H](Cc1cccc(C(F)(F)F)c1)NS(=O)(=O)c1cc(F)c2c(c1)CCNC2)N1CCCC1 | 98.6 ± 1.6 | 97.2 ± 1.3 | 97.9 ± 1.8 | 99.978 ± 0.021 | 79.2 ± 12 | 86.9 ± 14 | 99.44 ± 0.59 | 96.1 ± 2.5 | 94.3 ± 4.3 | 82.3 ± 15 | 87.4 ± 7.1 | 99.992 ± 0.0088
15 | COc1c(C)cc(NC(=O)c2nn(Cc3ccc(F)cc3)c3c2CN(C(=O)c2ccc[nH]2)C[C@]3(C)C(N)=O)cc1C | 95.2 ± 2.6 | 98.5 ± 1.5 | 97.72 ± 0.68 | 99.916 ± 0.05 | 56.1 ± 5.2 | 76.3 ± 3.2 | 99.26 ± 0.96 | 99.43 ± 0.33 | 98.56 ± 0.55 | 93.7 ± 9.7 | 75.6 ± 20 | 99.971 ± 0.051
16 | CCN(C(=O)CO)[C@H]1CN(/C(=N\C#N)Nc2cccc(OC(F)F)c2)N=C1c1ccc(Cl)c(Cl)c1 | 99.63 ± 0.31 | 90.8 ± 2.4 | 99.11 ± 0.44 | 99.957 ± 0.033 | 82.4 ± 4.8 | 99.79 ± 0.11 | 99.79 ± 0.12 | 90.8 ± 8.2 | 98.67 ± 0.29 | 78.6 ± 8.9 | 75.9 ± 10 | 99.999 ± 0.002
